From PubChem
SNCA viab count – reduces viability of HEK-293 SNCA reporter cells; HEK-293-SNCA-luc viability, GF-AFC fluorescence, 24 h; Potency, µM (titrated, usually from 57.1 µM), most hits filed as cytotoxic; actives 0.12% (n = 150,000); also: nearly all actives have a fitted effect of over 30% in size
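HEK-293-SNCA-luc cells (1500/well) plated 24 h, then exposed 24 h to a dilution series; GF-AFC added 30 min at 37C, fluorescence 405/540 nm; normalised to medium-only and DMSO wells, Hill fit.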
IP6K1 inhibitor – inhibitors of human IP6K1. IP6K1 kinase, ADP-Glo luminescence, 2 h; stronger effect = lower value. activity change, % (series mostly up to about 58 µM). actives 0.81% (n = 140,000); in the data active = activity change below about -25%
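ADP-Glo luminescence measures ADP made by human IP6K1 during a 2 h RT reaction with ATP/IP6 (mix at 1.3 mM/130 uM); top library doses 57.5 and 19.1 uM final.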
KDM5B inhibitor – KDM5B demethylase inhibition; Potency, µM (doses to about 57.7 µM), hits mostly inhibitors; KDM5B demethylase, FDH-coupled NADH fluorescence (FDH is formaldehyde dehydrogenase); actives 2.6% (n = 220,000); AID 1347165; Q9UGL1; also: nearly all actives have a fitted effect of over 70% in size
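Measured: NADH fluorescence change, 30 min, RT. System: KDM5BΔAP 200 nM final, H3K4me3 peptide, α-KG, Fe(II), ascorbate, NAD⁺ plus FDH, pH 7.5 HEPES. Compounds: titrated, 10 min pre-incubation with enzyme.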
SNCA expr inhib – inhibitors of alpha-synuclein (SNCA) gene expression. HEK-293 SNCA-luciferase knock-in, luminescence, 24 h. Potency, µM (series often up to 57.2 µM), most hits filed as inhibitors. actives 0.17% (n = 140,000); also: nearly all actives have a fitted effect of over 45% in size
Each line names hits and unclear results; the compound was inactive in the other large screens. The list is not random: actives were taken first. Their share in the collection is about 2.8%. Unless noted, calls follow the shape of the dose curve; as a rule, active = well fitted curve in the direction sought with a large enough effect; inconclusive = small, poorly fitted or top-dose-only effect, or another doubt; inactive = no such curve, though single readings can be large; an effect the other way counts as inactive or inconclusive.

O[C@@H]1C[C@@H](c2nnc3n2CCN(Cc2cccc4[nH]ccc24)C3)N(Cc2ccccc2)C1	KDM5B inhibitor 25.1µM
CCC(C(=O)N1CCN(c2ccccc2)CC1)n1nc(C)n2c(cc3sccc32)c1=O (centres undefined)	none
Cc1noc(-c2cn(C3CCN(C(=O)c4cccc5[nH]ccc45)CC3)nn2)n1	KDM5B inhibitor inconclusive
Cc1noc(C)c1[S+](=O)([O-])NC1CCN(c2ccc3nnc(-c4ccccc4)n3n2)C1 (centres undefined)	none (no result: SNCA viab count, KDM5B inhibitor, SNCA expr inhib)
CC1(COc2cccnc2)COc2ccc(C(=O)NCc3cnccn3)cc2N1 (centres undefined)	none
O=C(c1ccc(-c2ccc(N3CCCCC3)nc2)cc1)N1CCCC1	KDM5B inhibitor 28µM
COc1ccc2[nH]c(=O)c(CCC(=O)NCCCN3CCCC(C)C3)cc2c1 (centres undefined)	KDM5B inhibitor 31.6µM, SNCA expr inhib inconclusive
CC1(COc2cccnc2)COc2ccc(C(=O)NCc3ccc(F)cc3)cc2N1 (centres undefined)	SNCA viab count inconclusive, KDM5B inhibitor 32µM, SNCA expr inhib inconclusive
CCn1c(=O)c2cc(C(=O)N(C)c3ccccc3C)sc2c2ccccc21	none (no result: SNCA viab count, IP6K1 inhibitor, SNCA expr inhib)
Cc1nc2scc(CC(=O)NCC(C)C)n2c(=O)c1-c1cc(C)n(-c2ccc(C(C)C)cc2)n1	KDM5B inhibitor 28µM
COCCN1CC(CO)C2(CCN(C(=O)CCn3cc(C)cn3)CC2)C1 (centres undefined)	KDM5B inhibitor inconclusive
CCOc1ccccc1C(=O)NCc1nnc2ccc(-c3ccc(C)c(C)c3)nn12	KDM5B inhibitor 31.6µM
CC(NC(=O)c1nn(C)c(=O)c2ccccc12)c1ccc(Br)cc1 (centres undefined)	none (no result: SNCA viab count, IP6K1 inhibitor, SNCA expr inhib)
Cn1cc(CN2CCNc3cnc(-c4ccccc4)cc3C2)cn1	KDM5B inhibitor 28µM
CCCCN(Cc1ccccc1)c1ccc(NS(=O)(=O)c2ccc(CC(C)C)cc2)cc1C(=O)O	none (no result: SNCA viab count, IP6K1 inhibitor, SNCA expr inhib)
CCn1cc(S(=O)(=O)N2CCC(CCc3nc(C4CCOCC4)no3)CC2)cn1	none (no result: KDM5B inhibitor)
COCCn1ccc2c(C3=CCOCC3)nc(-c3cccc(N4CCOCC4)c3)cc21	KDM5B inhibitor inconclusive
COc1ccc(CCc2nc3nccc(-c4ccc(F)cc4)n3n2)cc1OC	none
OCC1CN(c2ncccn2)CC12CCN(Cc1ccsc1)CC2 (centres undefined)	KDM5B inhibitor 32µM
CC(C)NC(=O)C1(C)CN(Cc2ccccc2)Cc2ccc(N3CCOCC3)nc21 (centres undefined)	KDM5B inhibitor 28.2µM
O=C(Nc1ccc(Cl)nc1)c1ccc2ccnn2c1	KDM5B inhibitor 32µM
CCc1nc2c(=O)n(CC(=O)N3CCC(Cc4ccccc4)CC3)nc(C)c2s1	none
O=C(NC1CC1)C1CCN(C(=O)c2ccc(-c3cccs3)cc2)CC1	none (no result: SNCA viab count, KDM5B inhibitor, SNCA expr inhib)
CCOC(=O)c1c(C)[nH]c(C(=O)NCCc2ccc(Cl)cc2)c1C	none (no result: SNCA viab count, IP6K1 inhibitor, SNCA expr inhib)
Cc1ccc(F)c(NC(=O)[C@@H]2COCC(=O)N2Cc2ccc(F)cc2)c1	KDM5B inhibitor 40µM, SNCA expr inhib inconclusive
COc1ccc(C(=O)N2CCC(c3nc(-c4cccn4C)no3)CC2)c(OC)c1	none (no result: KDM5B inhibitor)
Cc1ccc(-c2ccccc2CN2CCN(C(=O)c3ccccc3Cl)CC2)cc1Cl	none (no result: KDM5B inhibitor)
CC1(CCCCc2ccccc2)COc2ccc(C(=O)NCc3ccncc3)cc2N1 (centres undefined)	KDM5B inhibitor 31.6µM
Cc1noc(-c2cn(C3CCCN(C(=O)c4cccc5[nH]ccc45)C3)nn2)n1 (centres undefined)	KDM5B inhibitor 20µM
CN(C(=O)c1cc(-c2cc(Cl)cc(Cl)c2)nc2c1cnn2C)c1ccccc1	none (no result: SNCA viab count, KDM5B inhibitor, SNCA expr inhib)
Cc1cc(C)cc(NC(=S)N[C@H]2CO[C@H]3[C@@H]2OC[C@@H]3n2nnnc2Oc2cccc(N(C)C)c2)c1	KDM5B inhibitor 25µM, SNCA expr inhib inconclusive
Cc1ccc(CN2CC(Oc3ccc(-c4noc(-c5cccnc5)n4)cc3)C2)o1	none
O=C(CCc1ccc(-c2ccc(Cl)cc2)[nH]1)N[C@@H]1C[C@@H]2OCC[C@@H]21	KDM5B inhibitor 32µM
O=C(NC1CCC1)C1CCCN(C2CCN(C3Cc4ccccc4C3)CC2)C1 (centres undefined)	none
CCOC(=O)C1(Cc2ccc(F)cc2F)CCCN(C(=O)c2c(C)nc3ncccn23)C1 (centres undefined)	KDM5B inhibitor 31.6µM
CN(C)c1ccc(C(=O)N2CCN(S(C)(=O)=O)[C@H](C(=O)N[C@H](Cc3c[nH]c4ccccc34)C(N)=O)C2)cc1	none
O=C(Nc1ccc(I)cc1)C1CC2CCC1C2 (centres undefined)	none (no result: SNCA viab count, IP6K1 inhibitor, SNCA expr inhib)
Cc1ccccc1Cn1nc(C)c(NC(=O)Nc2cccc(F)c2)c1C	none (no result: SNCA viab count, IP6K1 inhibitor, SNCA expr inhib)
O=C(O)CCn1ncc2cc(OC3CCN(C(=O)Oc4ccccc4Cl)CC3)ccc21	none
